Measured values from paper doi:10.1101/2024.03.05.583629.

Molecular target: pT7_6His-AlfaTag-ZIF268 (human, UniProt P18146 335-423)
Assay: PADIT-seq
Settings: dsDNA, one strand shown

Row | Sequence | binding signal [log2FC]
1 | CTCGAGGATATCAAGATCTGGCCTCGGCGCGTGGGGAGGAACCTCTAGCTAGCCGACTCACTATAGGGATAATCGCCCTGAGCAAAGACC | 0.871 ± 0.0966
2 | CTCGAGGATATCAAGATCTGGCCTCGGCGTGTGGGCGGGAACCTCTAGCTAGCCGACTCACTATAGGGATAATCGCCCTGAGCAAAGACC | 3.29 ± 0.0753
3 | CTCGAGGATATCAAGATCTGGCCTCGGCGCGTGGAGGGGAACCTCTAGCTAGCCGACTCACTATAGGGATAATCGCCCTGAGCAAAGACC | 0.222 ± 0.116
4 | CTCGAGGATATCAAGATCTGGCCTCGGCCGCCCACTCGGAACCTCTAGCTAGCCGACTCACTATAGGGATAATCGCCCTGAGCAAAGACC | 0.873 ± 0.0842
5 | CTCGAGGATATCAAGATCTGGCCTCGGCTTGCCACGCGGAACCTCTAGCTAGCCGACTCACTATAGGGATAATCGCCCTGAGCAAAGACC | 0.107 ± 0.166
6 | CTCGAGGATATCAAGATCTGGCCTCGGCCTCCCACGCGGAACCTCTAGCTAGCCGACTCACTATAGGGATAATCGCCCTGAGCAAAGACC | 1.28 ± 0.0958
7 | CTCGAGGATATCAAGATCTGGCCTCGGCGGCCCACGCGGAACCTCTAGCTAGCCGACTCACTATAGGGATAATCGCCCTGAGCAAAGACC | 0.55 ± 0.0922
8 | CTCGAGGATATCAAGATCTGGCCTCGGCCGCCAACGCGGAACCTCTAGCTAGCCGACTCACTATAGGGATAATCGCCCTGAGCAAAGACC | 0.204 ± 0.0826
9 | CTCGAGGATATCAAGATCTGGCCTCGGCCGCCCACGTGGAACCTCTAGCTAGCCGACTCACTATAGGGATAATCGCCCTGAGCAAAGACC | 1.68 ± 0.0823
10 | CTCGAGGATATCAAGATCTGGCCTCGGCCGCCTCCGCGGAACCTCTAGCTAGCCGACTCACTATAGGGATAATCGCCCTGAGCAAAGACC | 0.383 ± 0.0978
11 | CTCGAGGATATCAAGATCTGGCCTCGGCCCGTGGGCGGGAACCTCTAGCTAGCCGACTCACTATAGGGATAATCGCCCTGAGCAAAGACC | 3.06 ± 0.0841
12 | CTCGAGGATATCAAGATCTGGCCTCGGCGCGTGGACGGGAACCTCTAGCTAGCCGACTCACTATAGGGATAATCGCCCTGAGCAAAGACC | 0.177 ± 0.113
13 | CTCGAGGATATCAAGATCTGGCCTCGGCCGCCCAAGTGGAACCTCTAGCTAGCCGACTCACTATAGGGATAATCGCCCTGAGCAAAGACC | 0.0066 ± 0.0917
14 | CTCGAGGATATCAAGATCTGGCCTCGGCGCGTGGTCAGGAACCTCTAGCTAGCCGACTCACTATAGGGATAATCGCCCTGAGCAAAGACC | 0.198 ± 0.102
15 | CTCGAGGATATCAAGATCTGGCCTCGGCGGATGGGCGGGAACCTCTAGCTAGCCGACTCACTATAGGGATAATCGCCCTGAGCAAAGACC | 0.0532 ± 0.0937
16 | CTCGAGGATATCAAGATCTGGCCTCGGCCGCCCACAAGGAACCTCTAGCTAGCCGACTCACTATAGGGATAATCGCCCTGAGCAAAGACC | 0.545 ± 0.102
17 | CTCGAGGATATCAAGATCTGGCCTCGGCCGCGGTCGCGGAACCTCTAGCTAGCCGACTCACTATAGGGATAATCGCCCTGAGCAAAGACC | 0.00429 ± 0.0911

Row | Sequence | binding signal [log2FC]
18 | CTCGAGGATATCAAGATCTGGCCTCGGCGCGTGGAAAGGAACCTCTAGCTAGCCGACTCACTATAGGGATAATCGCCCTGAGCAAAGACC | 0.108 ± 0.113
19 | CTCGAGGATATCAAGATCTGGCCTCGGCGCGTGGCTAGGAACCTCTAGCTAGCCGACTCACTATAGGGATAATCGCCCTGAGCAAAGACC | 0.021 ± 0.107
20 | CTCGAGGATATCAAGATCTGGCCTCGGCGCGTGGGACGGAACCTCTAGCTAGCCGACTCACTATAGGGATAATCGCCCTGAGCAAAGACC | 1.73 ± 0.101
21 | CTCGAGGATATCAAGATCTGGCCTCGGCCGCCCCCGCGGAACCTCTAGCTAGCCGACTCACTATAGGGATAATCGCCCTGAGCAAAGACC | 1.56 ± 0.0899
22 | CTCGAGGATATCAAGATCTGGCCTCGGCCGCCCACCAGGAACCTCTAGCTAGCCGACTCACTATAGGGATAATCGCCCTGAGCAAAGACC | 0.0728 ± 0.0981
23 | CTCGAGGATATCAAGATCTGGCCTCGGCGCGTGGCCCGGAACCTCTAGCTAGCCGACTCACTATAGGGATAATCGCCCTGAGCAAAGACC | 0.0738 ± 0.102
24 | CTCGAGGATATCAAGATCTGGCCTCGGCGCGTGGGCTGGAACCTCTAGCTAGCCGACTCACTATAGGGATAATCGCCCTGAGCAAAGACC | 2.62 ± 0.0973
25 | CTCGAGGATATCAAGATCTGGCCTCGGCCGCCCAGACGGAACCTCTAGCTAGCCGACTCACTATAGGGATAATCGCCCTGAGCAAAGACC | 0.0722 ± 0.0958
26 | CTCGAGGATATCAAGATCTGGCCTCGGCGCGTGGGTAGGAACCTCTAGCTAGCCGACTCACTATAGGGATAATCGCCCTGAGCAAAGACC | 1.97 ± 0.0958
27 | CTCGAGGATATCAAGATCTGGCCTCGGCCGCCCAAAAGGAACCTCTAGCTAGCCGACTCACTATAGGGATAATCGCCCTGAGCAAAGACC | 0.0465 ± 0.0996
28 | CTCGAGGATATCAAGATCTGGCCTCGGCCGCATGCGCGGAACCTCTAGCTAGCCGACTCACTATAGGGATAATCGCCCTGAGCAAAGACC | 0.0876 ± 0.0884
29 | CTCGAGGATATCAAGATCTGGCCTCGGCCGCCCACCTGGAACCTCTAGCTAGCCGACTCACTATAGGGATAATCGCCCTGAGCAAAGACC | 0.259 ± 0.108
30 | CTCGAGGATATCAAGATCTGGCCTCGGCAGGTGGGCGGGAACCTCTAGCTAGCCGACTCACTATAGGGATAATCGCCCTGAGCAAAGACC | 2.15 ± 0.0839
31 | CTCGAGGATATCAAGATCTGGCCTCGGCCGCCCAGATGGAACCTCTAGCTAGCCGACTCACTATAGGGATAATCGCCCTGAGCAAAGACC | 0.0137 ± 0.113
32 | CTCGAGGATATCAAGATCTGGCCTCGGCGCGTGGGGGGGAACCTCTAGCTAGCCGACTCACTATAGGGATAATCGCCCTGAGCAAAGACC | 1.28 ± 0.104
33 | CTCGAGGATATCAAGATCTGGCCTCGGCGCGTGGGAAGGAACCTCTAGCTAGCCGACTCACTATAGGGATAATCGCCCTGAGCAAAGACC | 2.03 ± 0.0894
34 | CTCGAGGATATCAAGATCTGGCCTCGGCCGCACACGCGGAACCTCTAGCTAGCCGACTCACTATAGGGATAATCGCCCTGAGCAAAGACC | 0.422 ± 0.0927
